We go through 32 molecules from PubChem BioAssay (NCATS).

The nature of assay [1]: qHTS to identify inhibitors of the type 1 interferon - major histocompatibility complex class I in skeletal muscle: primary screen against the NCATS Pharmaceutical Collection (AID 1347407).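 Note: luminescence of HiBiT knocked into endogenous HLA-B as interferon-induced MHC class I level.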 In short, it runs like this:
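Cells were seeded with 4 ng/ml IFN-beta, incubated 1 h, then dosed with compounds over eight 1:5 steps up to 46 uM final. After 24 h at 37 C, HiBiT lytic reagent was added and luminescence read after 10 min lysis in the dark.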
(qHTS replaces the single test concentration by a dilution series.)

Assay [2] has as its target Protein phosphatase 1D (Homo sapiens) (UniProt O15297). Kind of assay: RapidFire Mass Spectrometry qHTS Assay for Modulators of WT P53-Induced Phosphatase 1 (WIP1) (AID 1347424).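 Note: amount of dephosphorylated VEPPL-S-QETFS peptide product formed by WIP1; series mostly up to about 63 µM.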 In a few lines: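 WIP1 (10 nM final) was preincubated 1 h at room temperature with compounds in Tris-HCl pH 7.5, 30 mM MgCl2, TCEP, EGTA, BSA; 2 uM VEPPL-pS-QETFS phosphopeptide was added for 5 min, quenched with formic acid, and dephosphorylated product quantified by RapidFire MS.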

Assay [3] has the same target. Kind of assay: Rhodamine-PBP qHTS Assay for Modulators of WT P53-Induced Phosphatase 1 (WIP1) (AID 1347425). In a few lines:
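5 nM WIP1 + 10 uM Rh-PBP, 50 mM Tris pH 7.5, 30 mM MgCl2, 1 mM TCEP, 0.1 mM EGTA, BSA; cpds pinned, 1 hr RT; + 10 uM phosphopeptide; fluorescence 1-min reads x 11 min; delta = f1 - f0.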

Assay [4] can be described thus: Primary qHTS for inhibitors of La Crosse Virus (LACV) - induced cell death in SH-SY5Y cells (AID 1508616).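 Note: top concentration of the series differs between compounds; higher means more rescue of cells from virus-induced death.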 In short, it runs like this:
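Luminescent ATP readout (ATPLite 1step, 5 min room temperature) measured rescue from LACV-induced death after 6 days of infection at 0.01 MOI; normalized to infected DMSO wells and uninfected DMSO wells.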

The nature of assay [5]: qHTS for inhibitors of adenylyl cyclases using a fission yeast platform: a pilot screen against the NCATS LOPAC library (AID 1347410). In short, it runs like this:
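Growth medium went into the plates first, then compounds were pinned (final up to 57 µM), then CHP2027 yeast were added. Plates were incubated overnight (18 h) at 30C in the dark, and GFP was measured by laser scanning cytometry.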

Assay [6] is described as follows: Validation qHTS assay for inhibitors of Activation Induced Cytidine Deaminase (AID): UDG Counterscreen signal (AID 1347427). In short, it runs like this:
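Counterscreen read of UDG activity (2 U/mL, 4/3x) in the FRET deamination format with AID (1 uM, 4/3x), DJC20/DJC23 substrates (250 nM, 4x), 4 h at room temperature. NaOH stop, fluorescence at 560 ex/665 em.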

Assay [7] concerns the target Single-stranded DNA cytosine deaminase (Homo sapiens) (UniProt Q9GZX7). As to the kind of experiment: Validation qHTS assay for inhibitors of Activation Induced Cytidine Deaminase (AID): AID signal (AID 1347429). In short, it runs like this: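 AID and UDG were combined and compounds added at final up to 114 uM, then DJC20/DJC23 FRET substrate was added for 4 hr at room temperature. NaOH was then added for 30 min before fluorescence was read at 540/590 nm.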

Assay [8] addresses Calcium and integrin-binding protein 1 (Homo sapiens) (UniProt Q99828). Kind of assay: Primary qHTS for Identification of Calcium Integrin Binding Protein 1 (CIB1) Competitor (AID 1508620).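 Note: GST tagged CIB1 binding a fluorescein labelled alphaIIb integrin peptide tracer; top concentration of the series differs between compounds.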 In short, it runs like this:
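Fluorescence polarization competition: CIB1-GST (1 uM final) preincubated with compound 15 min at room temperature, then FITC-labeled alphaIIb peptide (100 nM final) added for another 15 min. Polarization read at Ex 480/Em 540.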

Results filed as inconclusive are left out. Entries that show only a call come without a potency. Activity calls are given as the source filed them. Calls come from the whole dose curve; as a rule, active = well fitted curve in the direction sought with a large enough effect; inconclusive = small, poorly fitted or top-dose-only effect, or another doubt; inactive = no such curve, though single readings can be large; an effect the other way counts as inactive or inconclusive. Where a SMILES comes first, the peptide text is derived from it. Bridges are numbered along the chain shown (N, C = ends). [ ]: non-standard residue; d: D form. The star is where a group is joined. X1 = CCC(C)C(N)C1=NC(C(=O)*)CS1; dOrn = NCCC[C@@H](N)C(=O)O

Sequence of Calcium and integrin-binding protein 1 (Homo sapiens) (Q99828 whole entry, looked up): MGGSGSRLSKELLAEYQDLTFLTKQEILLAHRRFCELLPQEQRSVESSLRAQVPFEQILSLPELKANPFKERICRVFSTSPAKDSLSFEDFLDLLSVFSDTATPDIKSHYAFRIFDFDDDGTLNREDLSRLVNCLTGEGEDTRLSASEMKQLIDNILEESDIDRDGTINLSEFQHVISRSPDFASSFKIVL
Sequence of Protein phosphatase 1D (Homo sapiens) (O15297 whole entry, looked up): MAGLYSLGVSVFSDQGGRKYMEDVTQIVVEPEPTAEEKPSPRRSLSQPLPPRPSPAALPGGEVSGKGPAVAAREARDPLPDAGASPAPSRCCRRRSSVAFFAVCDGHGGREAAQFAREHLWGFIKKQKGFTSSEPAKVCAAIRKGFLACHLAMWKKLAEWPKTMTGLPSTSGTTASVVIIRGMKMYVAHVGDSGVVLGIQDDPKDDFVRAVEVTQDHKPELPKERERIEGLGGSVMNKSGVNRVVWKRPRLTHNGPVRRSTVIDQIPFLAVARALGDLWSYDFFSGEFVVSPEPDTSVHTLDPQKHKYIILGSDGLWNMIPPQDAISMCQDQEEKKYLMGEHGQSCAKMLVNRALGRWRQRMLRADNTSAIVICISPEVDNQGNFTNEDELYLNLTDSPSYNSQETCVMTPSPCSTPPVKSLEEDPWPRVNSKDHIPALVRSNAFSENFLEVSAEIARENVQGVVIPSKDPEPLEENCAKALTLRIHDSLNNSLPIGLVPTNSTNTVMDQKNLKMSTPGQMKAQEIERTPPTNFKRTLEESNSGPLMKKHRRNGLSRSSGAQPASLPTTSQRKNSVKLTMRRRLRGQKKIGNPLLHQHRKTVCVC
Sequence of Single-stranded DNA cytosine deaminase (Homo sapiens) (Q9GZX7 whole entry, looked up): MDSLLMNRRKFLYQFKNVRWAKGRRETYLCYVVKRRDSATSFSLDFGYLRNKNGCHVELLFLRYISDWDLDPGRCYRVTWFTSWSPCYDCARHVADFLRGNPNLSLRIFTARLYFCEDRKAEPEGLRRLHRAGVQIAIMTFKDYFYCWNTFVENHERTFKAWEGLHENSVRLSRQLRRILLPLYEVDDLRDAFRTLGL

For the molecule `CC(=O)OC(C)OC(=O)C(C)c1ccc(-c2ccccc2)c(F)c1` (stereo not given), the outcome in assay [1], in assay [2], in assay [3] and in assay [4] was inactive.
With `CN1Cc2c(N)cccc2C(c2ccccc2)C1` (stereo not given), the molecule was called inactive in assay [1], in assay [5], in assay [2], in assay [3], in assay [6] and in assay [7].
As to `c1ccc(Nc2nc3c(s2)CCCc2[nH]ncc2-3)nc1`, the Potency result in assay [8] is “inactive”.
`C[C@@H]1O[C@@H](O[C@H]2[C@H](OC(=O)C34CCC(C)(C)CC3C3=CCC5C6(C)CC(O)C(O[C@@H]7O[C@H](CO)[C@@H](O)[C@H](O)[C@H]7O)C(C)(C(=O)O)C6CCC5(C)C3(CO)CC4)O[C@H](C)[C@H](O)[C@@H]2O)[C@H](O)[C@H](O)[C@H]1O[C@@H]1OC[C@@H](O)[C@H](O)[C@H]1O` (stereo not given in full): the Potency result in assay [8] is “inactive”.
`C=C1C(OC(C)=O)C(=O)C2C(C)(C)C(OC(C)=O)CCC2(C)C1CC(OC(C)=O)/C(C)=C/COC(C)=O` (stereo not given): the Potency result in assay [8] was “inactive”.
Turning to `CC12CCC3C(C)(C)C(O)CCC3(C)C1Cc1c(oc(C(=O)O)cc1=O)O2` (stereo not given), the Potency entry in assay [8] is “inactive”.
For `C=CC1(C)CC(OC(=O)C(=C)C(O)COC(C)=O)C(C(=C)C(=O)OC)C(O)C1C(=C)CO` (stereo not given), the Potency entry in assay [8] was “inactive”.
In the case of `COc1cc(C2c3cc(O)c(OC)cc3CC(CO)C2CO)ccc1O` (stereo not given), the Potency result in assay [8] is “inactive”.
With `C=C1CC23CCC4[C@@](C)(CCC[C@@]4(C)C(=O)O)C2CCC1C3` (stereo not given in full), the Potency entry in assay [8] was “inactive”.
Regarding `CC1CCC2(C)C(CC(O)C(O)C23CO3)C1(C)CCC1=CC(O)OC1=O` (stereo not given), the Potency entry in assay [8] is “inactive”.
Regarding `CC1CC(O)C2(C)C(C(=O)O)=CCCC2C1(C)CCc1ccoc1` (stereo not given), the Potency entry in assay [8] is “inactive”.
Regarding `CC1(C)C(=O)N2c3ccccc3[C@]3(CC(n4cnc5ccccc5c4=O)C(=O)O3)[C@H]2N1O` (stereo not given in full), the Potency entry in assay [8] was “inactive”.
On the same count and under the same terms, then `CCC(C)C(N)C1=NC(C(=O)N[C@@H](CC(C)C)C(=O)N[C@H](CCC(=O)O)C(=O)N[C@H](C(=O)N[C@H]2CCCCNC(=O)[C@H](CC(N)=O)NC(=O)[C@@H](CC(=O)O)NC(=O)[C@H](Cc3cnc[nH]3)NC(=O)[C@@H](Cc3ccccc3)NC(=O)[C@H]([C@@H](C)CC)NC(=O)[C@@H](CCCN)NC2=O)[C@@H](C)CC)CS1` (stereo not given in full) (X1-L[dE]IK[dOrn]I[dF]H[dD]N; lactam 4-C), with “inactive”.
On the same count and under the same terms, the value for `N#CCc1ccc(O)cc1O[C@@H]1O[C@H](CO)[C@@H](O)[C@H](O)[C@H]1O` was “inactive”.
The same measure, in the same setting: the value for `CCCOc1ccn2c(C(C)=O)cc(-c3ccccc3S(C)(=O)=O)c2c1` was “inactive”; that for `COC1(CC(C)C)NC(=O)C(O)(Cc2ccccc2)NC1=O` (stereo not given) was “inactive”.
As to `C=CC1(C)CC(O)C2(CCC3C(C)(C(=O)O)CCCC3(C)C2=O)C1` (stereo not given), the Potency entry in assay [8] was “inactive”.
Same read-out and setting: the value for `C[C@@H]1CC[C@]2(C(=O)O)CC[C@]3(C)C(=CCC4[C@]5(C)C(CC[C@]43C)C(C)(C)[C@@H](O)[C@H](O)[C@@H]5O)C2[C@]1(C)O` (stereo not given in full) was “inactive”.
On to `COC1=Cc2c(nc3n(c2=O)C(C)C(=O)NC3(O)C(C)C)OC=C1` (stereo not given), for which the Potency result in assay [8] is “inactive”.
For the molecule `CCCC(N[C@@H](C)C(=O)N1[C@H](C(=O)O)C[C@@H]2CCCC[C@@H]21)C(=O)OCC` (stereo not given in full), the Potency entry in assay [8] was “inactive”.
Still for that read-out and setting: then `C=C1CC[C@H]2[C@@](C)(CCC(O)[C@@]2(C)CO)[C@@H]1C/C=C(/C(=O)O)C(O)CO` (stereo not given in full), with “inactive”; and `C[C@H]1CN(C[C@H](Cc2ccccc2)C(=O)NCC(=O)O)CC[C@@]1(C)c1cccc(O)c1`, with “inactive”; and `COC(=O)C1=CO[C@@H](O[C@@H]2O[C@H](CO[C@@H]3O[C@H](COC(=O)/C=C/c4ccc(O)cc4)[C@@H](O)[C@H](O)[C@H]3O)[C@@H](O)[C@H](O)[C@H]2O)[C@@H]2C(CO)=CC[C@H]12`, with “inactive”.
In the case of `CCc1c(CC(N)=O)c2cc(OCCCP(=O)(O)O)ccc2n1Cc1ccccc1`, the Potency entry in assay [8] is “inactive”.
The same measure, in the same setting: the value for `COC(=O)C[C@@H]1C(C(=O)O)=CO[C@@H](O[C@@H]2O[C@H](CO)[C@@H](O)[C@H](O)[C@H]2O)/C1=C\COC(=O)/C=C\c1ccccc1` was “inactive”; that for `CC1=C2C(=O)O[C@@H](c3ccoc3)[C@]2(C)CCC1` was “inactive”.
Same read-out and setting: then `CC/C=C/CC1=C(CCCCCCCC(=O)O)CCC1=O`, with “inactive”.
In the case of `CCOC(=O)[C@H](CCc1ccccc1)N[C@@H](C)C(=O)N1C2CCCCC2C[C@H]1C(=O)O` (stereo not given in full), the Potency entry in assay [8] is “inactive”.
Regarding `CC(/C=C/C1(O)C(C)(C)CC(O)CC1(C)O)OC1OC(CO)C(O)C(O)C1O` (stereo not given), the Potency result in assay [8] is “inactive”.
Turning to `COc1c(C)c2c(c(O)c1C/C=C(\C)CC/C=C(\C)CCC(=O)O)C(=O)OC2`, the Potency result in assay [8] was “inactive”.
Consider `O=C(CCO[C@@H]1O[C@H](CO)[C@@H](O)[C@H](O)[C@H]1O)c1ccc(O)cc1`, for which the Potency result in assay [8] was “inactive”.
For `COc1cc(CCc2ccccc2)c(C(=O)O)c2c1CC(C(C)(C)O)O2` (stereo not given), in assay [8], the Potency result was “inactive”.
